The source of these data is the supplement of paper PMC3414501.

Structures can show the parent of a compound that is named as a salt. Values without a mark were called inactive. Cut-off read from the data, not from the text of the source: active = 2 or more and inactive = the rest.

In this experiment the test system is S. cerevisiae BY4741 (wild-type), vegetative growth in YPD. As to the kind of experiment: growth sensitivity score (doubling time z-score vs DMSO controls); higher = slower growth, strongly negative scores also mark growth inhibition (complete suppression), active = hit call of the paper. The method in brief: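 Yeast (Saccharomyces cerevisiae BY4741 and AD1-9) was grown in rich medium in microtiter plates from a starting OD600 of 0.065, with optical density read every 15 min over 24 hours. The growth sensitivity score was the difference between compound and solvent-only means, divided by the solvent-only standard deviation. Every experiment had eight solvent-only wells.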
On to `O=C1c2c(O)cc(O)cc2OC(c2ccc(O)c(O)c2)C1O` (configuration not stated) [Taxifolin] (stock concentration (mM, diluted 1:100): 10), for which the growth sensitivity score was -0.85.
In the case of `CCN(CC)CC(=O)Nc1c(C)cccc1C` [Lidocaine] (stock concentration (mM, diluted 1:100): 9.6), the growth sensitivity score was -0.16.
As to `CC(=O)SCC(Cc1ccccc1)C(=O)NCC(=O)OCc1ccccc1` (configuration not stated) [Acetorphan] (stock concentration (mM, diluted 1:100): 10), the growth sensitivity score was 0.93.
Take `O=c1n(CCCN2CCN(c3cccc(Cl)c3)CC2)nc2ccccn12` [Trazodone hydrochloride] (stock concentration (mM, diluted 1:100): 10): the growth sensitivity score is 0.24.
On to `CC(N/C(=N\C#N)Nc1ccncc1)C(C)(C)C` (configuration not stated) [Pinacidil monohydrate] (stock concentration (mM, diluted 1:100): 10), for which the growth sensitivity score is 1.52.
`C=CC1=C(C(=O)O)N2C(=O)[C@@H](NC(=O)/C(=N\OCC(=O)O)c3csc(N)n3)[C@H]2SC1` [Cefixime trihydrate] (stock concentration (mM, diluted 1:100): 10): the growth sensitivity score is -0.62.
Consider `CC(Oc1c(Cl)cccc1Cl)C1=NCCN1` (configuration not stated) [Lofexidine hydrochloride] (stock concentration (mM, diluted 1:100): 10), for which the growth sensitivity score was 0.09.
For the molecule `O=C1CC[C@@H](C(=O)N2CSC[C@H]2C(=O)O)N1` [Pidotimod] (stock concentration (mM, diluted 1:100): 10), the growth sensitivity score was -1.4.
As for `C#C[C@]1(O)CC[C@H]2[C@@H]3[C@H](C)CC4=C(CCC(=O)C4)[C@H]3CC[C@@]21C` [Tibolone] (stock concentration (mM, diluted 1:100): 10), the growth sensitivity score was 0.52.
Regarding `CC1(C)S[C@@H]2[C@H](/N=C/N3CCCCCC3)C(=O)N2[C@H]1C(=O)O` [Mecillinam] (stock concentration (mM, diluted 1:100): 10), the growth sensitivity score was 1.05.
For the molecule `CCCc1nc2c(C)cc(-c3nc4ccccc4n3C)cc2n1Cc1ccc(-c2ccccc2C(=O)O)cc1` [Telmisartan] (stock concentration (mM, diluted 1:100): 10), the growth sensitivity score was 85.7 (active).
Consider `C[N+]1(C)CCC(OC(=O)C(O)(c2ccccc2)C2CCCC2)C1` (configuration not stated) [Glycopyrrolate] (stock concentration (mM, diluted 1:100): 10), for which the growth sensitivity score was -0.04.
Consider `CCOC(=O)C1=C(C)NC(C)=C(C(=O)OCC)C1c1ccccc1/C=C/C(=O)OC(C)(C)C` [Lacidipine] (stock concentration (mM, diluted 1:100): 10), for which the growth sensitivity score is -1.71.
For the molecule `Cn1nnc2c(C(N)=O)ncn2c1=O` [Temozolomide] (stock concentration (mM, diluted 1:100): 10), the growth sensitivity score is 1.92.
In the case of `CC1CNc2c(cccc2S(=O)(=O)N[C@@H](CCCNC(=N)N)C(=O)N2CC[C@@H](C)C[C@@H]2C(=O)O)C1` (some centres not stated) [Argatroban] (stock concentration (mM, diluted 1:100): 10.1), the growth sensitivity score is -0.6.
Regarding `CC(C)(C)NCC(O)c1ccc(O)c(CO)c1` (configuration not stated) [Salbutamol sulfate] (stock concentration (mM, diluted 1:100): 9.7), the growth sensitivity score was -0.62.
To `Nc1ccc2cn[nH]c2c1` [6-Aminoindazole] (stock concentration (mM, diluted 1:100): 10) belongs -0.64; to `CN1CCN(C2=Nc3cc(F)ccc3Cc3ccccc32)CC1` [Fluperlapine] (stock concentration (mM, diluted 1:100): 10), 0.57; to `C[C@H]1[C@H](OC(=O)CCC(=O)O)O[C@@H]2O[C@@]3(C)CC[C@H]4[C@H](C)CC[C@@H]1[C@@]24OO3` [Artesunate] (stock concentration (mM, diluted 1:100): 10), 2.81 (active).
In the case of `Cc1sc(N)c(C(=O)c2cccc(C(F)(F)F)c2)c1C` (stock concentration (mM, diluted 1:100): 10), the growth sensitivity score was 9.52 (active).
On to `CN(CCO)CC(O)Cn1cnc2c1c(=O)n(C)c(=O)n2C` (configuration not stated) [Xanthinol nicotinate] (stock concentration (mM, diluted 1:100): 10), for which the growth sensitivity score was -1.14.
For `CN(C)CCc1c[nH]c2ccc(Cn3cncn3)cc12` [Rizatriptan benzoate] (stock concentration (mM, diluted 1:100): 10), the growth sensitivity score is -0.18.
